Measurements taken from PubChem BioAssay (Tox21).
Several values for one entry are separate records, joined by “and”; a condition that tells them apart may be missing. Identical values can stand only once. Records with an inconclusive call do not appear. Where a call stands in place of a potency, no number is given. Some compounds were tested as several samples or in several runs, with calls that do not always agree. Activity calls are given as the source filed them. Calls come from the whole dose curve; as a rule, active = well fitted curve in the direction sought with a large enough effect in the repeat runs; inconclusive = weak or mixed curves; inactive = no such curve, though single readings can be large; an effect the other way counts as inactive or inconclusive.

Columns and labels:
[1] = qHTS RealTime-Glo MT Cell Viability Assay in HepG2 cells - 40 hour (AID 1224870); note: nearly all actives have a fitted effect of over 50% in size
Method in brief: (§1)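 Real-time viability: cells seeded at 600 per well together with NanoLuc and cell-permeant prosubstrate, compounds added after 5 h incubation. Luminescence tracked at 0, 8, 16, 24, 32 and 40 h of exposure.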

[2] = A CellTox Green Cytotoxicity Assay to monitor cytotoxicity in HEK293 cells - 40 hour (AID 1224871); note: nearly all actives have a fitted effect of over 45% in size; note: potency is the fitted concentration of half-maximal effect
Method in brief: (§2)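 Each value comes from one timepoint of a single continuous run in which HEK293 cells with CellTox Green were exposed to compound for up to 40 h at 37 C, dye fluorescence rising with cell death.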

[3] = qHTS RealTime-Glo MT Cell Viability Assay in HEK293 cells - 16 hour (AID 1224872); note: top concentration of the series differs between compounds; nearly all actives have a fitted effect of over 50% in size
Method in brief: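 HEK293 cells were seeded at 600 cells/well together with NanoLuc luciferase and cell-permeant prosubstrate, preincubated 5 h at 37 C/5% CO2, then given compound in DMSO by pintool. Luminescence from viable-cell prosubstrate reduction was read repeatedly over 40 h.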

[4] = qHTS RealTime-Glo MT Cell Viability Assay in HepG2 cells - 8 hour (AID 1224873); note: nearly all actives have a fitted effect of over 55% in size
Method in brief: as §1

[5] = qHTS RealTime-Glo MT Cell Viability Assay in HEK293 cells - 40 hour (AID 1224874); details: RealTime-Glo luminescence; max response: stronger effect = lower value; note: nearly all actives have a fitted effect of over 50% in size; note: potency is the fitted concentration of half-maximal effect
Method in brief: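 qHTS format; HEK293 cells with NanoLuc/prosubstrate reagent, 37 C/5% CO2 for 5 h pre-dosing; compounds 23 nL in DMSO; luminescence at each time point reflects viable cells.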

[6] = A CellTox Green Cytotoxicity Assay to monitor cytotoxicity in HEK293 cells - 24 hour (AID 1224875); note: series mostly up to about 77 µM; nearly all actives have a fitted effect of over 45% in size
Method in brief: as §2

[7] = A CellTox Green Cytotoxicity Assay to monitor cytotoxicity in HepG2 cells - 16 hour (AID 1224876); note: nearly all actives have a fitted effect of over 45% in size; note: potency is the fitted concentration of half-maximal effect
Method in brief: (§3)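 Continuous culture of HepG2 cells with a membrane-impermeant DNA dye; rising fluorescence marks dead cells. Compound exposure lasted up to 40 h at 37 C, with reads every 8 h from 0 h.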

[8] = qHTS RealTime-Glo MT Cell Viability Assay in HepG2 cells - 32 hour (AID 1224877); note: nearly all actives have a fitted effect of over 55% in size
Method in brief: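 HepG2 cells were seeded at 600 cells/well together with NanoLuc luciferase and a cell-permeant prosubstrate, preincubated 5 h at 37 C/5% CO2, then pin-dosed with compounds in DMSO. Nonlytic luminescence from viable cells was read at each time point.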

[9] = A CellTox Green Cytotoxicity Assay to monitor cytotoxicity in HepG2 cells - 24 hour (AID 1224878); note: nearly all actives have a fitted effect of over 45% in size; note: potency is the fitted concentration of half-maximal effect
Method in brief: as §3

[10] = A CellTox Green Cytotoxicity Assay to monitor cytotoxicity in HepG2 cells - 40 hour (AID 1224879); note: nearly all actives have a fitted effect of over 40% in size; note: potency is the fitted concentration of half-maximal effect
Method in brief: as §3

SMILES | outcome [1] | Potency [2] | outcome [3] | outcome [4] | max response [5] | Potency [6] | Potency [7] | outcome [8] | Potency [9] | Potency [10] | Potency [5]
CCOP(=S)(OCC)Oc1ccc([N+](=O)[O-])cc1 | inactive | inactive | inactive | inactive | -18.1% (inactive) and -17.8% (inactive) | inactive | inactive | inactive | inactive | inactive | 
CNC(=O)O/N=C(\SC)C(=O)N(C)C | inactive | inactive | inactive | inactive | -3.21% (inactive) and 9.55% (inactive) | inactive | inactive | inactive | inactive | inactive | 
CCCCC(CC)C(=O)Cl (stereo not drawn) | inactive | inactive | inactive | inactive | 14.8% (inactive) and -0.733% (inactive) | inactive | inactive | inactive | inactive | inactive | 
O=P1(NCCCl)OCCCN1CCCl (stereo not drawn) | inactive | inactive | inactive | inactive | 0.555% (inactive) and 9.01% (inactive) and 5.36% (inactive) | inactive | inactive | inactive | inactive | inactive | 
CCOP(=S)(OCC)Oc1cc(C)nc(C(C)C)n1 | inactive | inactive | inactive | inactive | 2.72% (inactive) and 7.6% (inactive) and 1.58% (inactive) | inactive | inactive | inactive | inactive | inactive and 24.5 µM (active) | 
Cc1ccc(N)cc1 | inactive | inactive | inactive | inactive |  | inactive | inactive | inactive | inactive | inactive | 
CN(C)CCC#N | inactive | inactive | inactive | inactive | 6.53% (inactive) and 12.6% (inactive) | inactive | inactive | inactive | inactive | inactive | 
Cl/C=C/Cl | inactive | inactive | inactive | inactive | -5.85% (inactive) and -1.58% (inactive) and 0.395% (inactive) | inactive | inactive | inactive | inactive | inactive | 
CC(C)CCCCCCOC(=O)c1ccccc1C(=O)OCCCCCCC(C)C | inactive | inactive | inactive | inactive | 12.6% (inactive) and 8.04% (inactive) and 6.43% (inactive) | inactive | inactive | inactive | inactive | inactive | 
Cc1cccc(N)c1 | inactive | inactive | inactive | inactive | 6.61% (inactive) and 3.01% (inactive) | inactive | inactive | inactive | inactive | inactive | 
C=CC(=O)OCC(CC)CCCC (stereo not drawn) | inactive | inactive | inactive | inactive | 13.3% (inactive) | inactive | inactive | inactive | inactive | inactive | 
COC(C)(C)CCCC(C)C/C=C/C(C)=C/C(=O)OC(C)C (stereo not drawn) | inactive | inactive | inactive | inactive |  | inactive | inactive | inactive | inactive | inactive | 
FC(F)(F)c1ccc(Cl)cc1 | inactive | inactive | inactive | inactive | 3.01% (inactive) and 8.11% (inactive) | inactive | inactive | inactive | inactive | inactive | 
O=C(O)C1C(C(=O)O)C2(Cl)C(Cl)=C(Cl)C1(Cl)C2(Cl)Cl (stereo not drawn) | inactive | inactive | inactive | inactive | 9.62% (inactive) and 1.68% (inactive) | inactive | inactive | inactive | inactive | inactive | 
OC[C@@H](O)[C@H]1O[C@@H]2O[C@H](C(Cl)(Cl)Cl)O[C@@H]2[C@H]1O | inactive | inactive | inactive | inactive | -9.36% (inactive) and 2.42% (inactive) | inactive | inactive | inactive | inactive | inactive | 
O=C/C=C/c1ccccc1 | inactive | inactive | inactive | inactive | -0.971% (inactive) and 11.8% (inactive) and 2.22% (inactive) | inactive | inactive | inactive | inactive | inactive | 
Cc1cccc(N)c1C | inactive | inactive | inactive | inactive | -0.402% (inactive) and 10.2% (inactive) | inactive | inactive | inactive | inactive | inactive | 
Cc1cc(Cl)ccc1OC(C)C(=O)O (stereo not drawn) | inactive | inactive | inactive | inactive | 3.64% (inactive) and -1.48% (inactive) | inactive | inactive | inactive | inactive | inactive | 
CC(=O)/C=C/c1ccccc1 | inactive | inactive | inactive | inactive | 7.83% (inactive) and 3.04% (inactive) and 5.74% (inactive) | inactive | inactive | inactive | inactive | inactive | 
O=C(O)C(Br)Br | inactive | inactive | inactive | inactive | -0.855% (inactive) and 1.09% (inactive) | inactive | inactive | inactive | inactive | inactive | 
COP(=S)(OC)Oc1ccc(SC)c(C)c1 | inactive | inactive | inactive | inactive | -4.14% (inactive) and -8.35% (inactive) and 5.42% (inactive) | inactive | inactive | inactive | inactive | inactive | 
Cc1ccc(N=C=O)cc1N=C=O | inactive | inactive | inactive | inactive | 7.57% (inactive) and -22.1% (inactive) | inactive | inactive | inactive | inactive | inactive | 

SMILES | outcome [1] | Potency [2] | outcome [3] | outcome [4] | max response [5] | Potency [6] | Potency [7] | outcome [8] | Potency [9] | Potency [10] | Potency [5]
Sc1ccccc1 | inactive | inactive | inactive | inactive | 0.339% (inactive) and -2.23% (inactive) and -0.106% (inactive) | inactive | inactive | inactive | inactive and 43.6 µM (active) | inactive and 43.6 µM (active) | 39.4 µM (active)
Nc1cc(Cl)cc(Cl)c1 | inactive | inactive | inactive | inactive | -2.18% (inactive) and 1.19% (inactive) | inactive | inactive | inactive | inactive | inactive | 
CC(C)c1cccc(C(C)C)c1O | inactive | 24.5 µM (active) and 43.6 µM (active) and inactive | inactive | inactive | -0.191% (inactive) and -2.39% (inactive) and 0.656% (inactive) |  | 43.6 µM (active) and inactive | inactive | 43.6 µM (active) and inactive | 43.6 µM (active) and inactive | 
OCC(O)CCl (stereo not drawn) | inactive | inactive | inactive | inactive | -3.2% (inactive) and 0.258% (inactive) | inactive | inactive | inactive | inactive | inactive | 
C[C@H]1C(=O)O[C@@H]2CCN3CC=C(COC(=O)[C@](C)(O)[C@]1(C)O)[C@H]23 | inactive | inactive | inactive | inactive | -22.4% (inactive) and -7.52% (inactive) and -7.78% (inactive) | inactive | inactive | inactive | inactive | inactive | 
O=C(O)Cc1ccccc1 | inactive | inactive | inactive | inactive | 21.7% (inactive) and 3.56% (inactive) | inactive | inactive | inactive | inactive | inactive | 
C=CC#N | inactive | inactive | inactive | inactive |  | inactive | inactive | inactive | inactive | inactive | 
CNC(=O)O/N=C/C(C)(C)SC | inactive | inactive | inactive | inactive | 6.31% (inactive) and 4.21% (inactive) | inactive | inactive | inactive | inactive | inactive | 
COS(=O)(=O)OC | inactive | inactive | inactive | inactive |  | inactive | inactive | inactive | inactive | inactive | 
Cc1ccc(O)c(C)c1 | inactive | inactive | inactive | inactive |  | inactive | inactive | inactive | inactive | inactive | 
CCNc1nc(Cl)nc(NC(C)C)n1 | inactive | inactive | inactive | inactive |  | inactive | inactive | inactive | inactive | inactive | 
CNCC(O)c1ccc(O)cc1 (stereo not drawn) | inactive | inactive | inactive | inactive |  | inactive | inactive | inactive | inactive | inactive | 
ClC(Cl)c1ccccc1 | inactive | inactive | inactive | inactive |  | inactive | inactive | inactive | inactive | inactive | 
CSc1nnc(C(C)(C)C)c(=O)n1N | inactive | inactive | inactive | inactive |  | inactive | inactive | inactive | inactive | inactive | 
c1ccc2c(c1)CCCC2 | inactive | inactive | inactive | inactive |  | inactive | inactive | inactive | inactive | inactive | 
CC(C)(C)C(=O)CCl | inactive | inactive | inactive | inactive |  | inactive | inactive | inactive | inactive | inactive | 
NNc1ccccc1 | inactive | inactive | inactive |  | 3.45% (inactive) [middle of 5 runs] | inactive | inactive | inactive | inactive | inactive | 
Cc1cccc(C)c1N | inactive | inactive | inactive | inactive |  | inactive | inactive | inactive | inactive | inactive | 
Nc1nc(N)nc(NC2CC2)n1 | inactive | inactive | inactive |  | -1.36% (inactive) and 9.96% (inactive) and -0.244% (inactive) | inactive | inactive | inactive | inactive | inactive | 
OCc1ccco1 | inactive | inactive | inactive | inactive |  | inactive | inactive | inactive | inactive | inactive | 
Nc1ncc([N+](=O)[O-])s1 | inactive | inactive | inactive |  | 0.802% (inactive) and 3.01% (inactive) | inactive | inactive | inactive | inactive | inactive | 
CCCOC(=O)c1ccccc1C(=O)OCCC | inactive | inactive | inactive | inactive |  | inactive | inactive | inactive | inactive | inactive | 
